Measurements from PubChem BioAssay AID588719 (Southern Research Specialized Biocontainment Screening …, 2011).
The campaign covered roughly 1,500 compounds. About 920 (61%) were called active. No rule for the calls is given here. The set was probably picked from earlier hits. The list shows a part of the results. Potency and affinity values are given separately.

assay: Vero 76 cell cytotoxicity, dose response, cytotoxicity control for VEEV inhibitor project (AID 588719); conditions: Vero 76 cells viability, cytotoxicity counter-screen; series mostly up to 25 µM; viability: at the top concentration

Compound | viability
NS(=O)(=O)c1cccc(NC(=O)CN2C(=O)C(=O)N(Cc3ccccc3)C2=O)c1 | 98.3% (inactive)
C=CCn1c(SCC(=O)NNC(=O)Nc2cccc(Cl)c2)nnc1-c1ccccc1 | 99.4% (inactive)
O=C(COC(=O)COc1ccccc1)Nc1ccc(Br)cc1F | 95% (inactive)
CN(CCC#N)C(=O)COC(=O)c1ccc2[nH]c3c(c2c1)CCCC3 | 87.1% (inactive)
Cc1ccc([C@H]2C[C@H](n3cc(-c4ccc(F)cc4)nn3)[C@@H](O)CN2CC2CCCCC2)cc1 | 76.3% (inactive)
Cc1nc(-c2ccccc2)sc1C(=O)/C=C/c1ccccc1 | 83.9% (inactive)
O=C(Nc1ncc(Cc2ccccc2Cl)s1)C1CCCO1 (stereo not drawn) | 92.1% (inactive)
Cc1nc(S/C(C(=O)O)=C2/C(=O)Nc3ccccc32)n[nH]1 | 96.2% (inactive)
O=C1Nc2cc3c(cc2C1=O)sc1ccccc13 | 101% (inactive)
O=C(C=Cc1cccs1)c1cccs1 | 88.5% (inactive)
CN1C[C@H](CNC(=O)OCc2ccccc2)C[C@@H]2c3cccc4c3c(cn4C)C[C@H]21 | 71.6% (inactive)
Cc1ccc2c(c1)cc(C(=O)NCc1ccccc1)n2C | 77.6% (inactive)
CCn1c(O)c(/C=N/NC(=O)c2ccccc2)c(=O)[nH]c1=S | 94.8% (inactive)
COc1ccc(/C=N/NC(=O)c2cccnc2)cc1COc1ccc(NC(C)=O)cc1 | 79.2% (inactive)
O=[N+]([O-])c1cccc(-c2c[n+]3c(n2-c2ccccc2)SCC3)c1 | 102% (inactive)
COc1cc(/C=C2/SC(=S)N(CCC(=O)N3CCN(C)CC3)C2=O)cc(OC)c1OC | 75.2% (inactive)
COCCN(Cc1nc(-c2ccc(-c3ccccc3)cc2)oc1C)C(C)C | 72% (inactive)
COc1cccc(NC(=S)N(CCCN2CCCC2)Cc2cccn2Cc2ccc(Cl)cc2)c1 | 81.5% (inactive)
O=C(Cc1c[nH]c2ccccc12)Nc1nnc(C2CC2)s1 | 74.5% (inactive)
COc1ccc(NC(=O)[C@H](Cc2c[nH]c3ccccc23)NC(=O)[C@@H]2Cc3ccccc3CN2)cc1 | 71.8% (inactive)
O=C1C2CCCN2C(c2ccccc2)N1c1ccc(Cl)cc1 (stereo not drawn) | 70.4% (inactive)
CC(=O)c1c(C)cc(C)c(CSc2nc(C)cc(=O)[nH]2)c1C | 83.9% (inactive)
CCc1ccc([C@@H]2C[C@H]3[C@@H](CN2S(=O)(=O)c2ccc(C)cc2)C(=O)C[C@@H](c2ccc(Cl)cc2)N3S(=O)(=O)c2ccccc2C)cc1 | 84.9% (inactive)
Cc1cc2nc(/N=C(\N)NC(=O)C(C)C)nc(C)c2cc1C | 77.7% (inactive)
O=c1c2ccccc2[nH]c(=S)n1CCCN1CCN(c2ccccc2F)CC1 | 78.4% (inactive)
O=c1c2ccccc2[nH]c(=S)n1CCCN1CCN(c2ccccc2)CC1 | 88.5% (inactive)

Compound | viability
COc1ccc(S(=O)(=O)Nc2ccc3c(c2)C(=O)N([C@H](C)CO)C[C@H](C)[C@@H](CN(C)C(=O)Nc2ccc(C(F)(F)F)cc2)OCCCC[C@H](C)O3)cc1 | 90.9% (inactive)
c1ccc(CCNc2ccc3c(c2)Cc2ccccc2-3)nc1 | 90.8% (inactive)
Cc1cc2ccc3ccccc3c2cc1CN(C)C | 84.6% (inactive)
Cc1cccc(C(=O)Nc2ccccc2SCC2CSc3nc4ccccc4c(=O)n32)c1 (stereo not drawn) | 75.4% (inactive)
O=C(CC1C(=O)NC2CCCCC2N1C(=O)c1ccc([N+](=O)[O-])cc1)Nc1ccccc1 (stereo not drawn) | 87.7% (inactive)
CC(=O)C1C(N2CC2)CC2C3CCC4=CC(=O)CCC4(C)C3CCC21C (stereo not drawn) | 85.9% (inactive)
CN1CCN(/N=C/c2ccc(N(c3ccccc3)c3ccccc3)cc2)CC1 | 75.6% (inactive)
OC1(c2cccs2)CN(c2ccc(Br)cc2)C2=[N+]1CCCS2 (stereo not drawn) | 74% (inactive)
Nc1ccccc1/C=C/c1ccccc1N | 81.8% (inactive)
CN(C)CCC(=O)C(Cc1ccccc1)c1ccccc1 (stereo not drawn) | 90.7% (inactive)
Cc1nn(-c2ccccc2)nc1C(=O)Nc1nnc(C(F)(F)F)s1 | 74% (inactive)
CCCc1nnc(NC(=O)c2nc(S(=O)(=O)Cc3ccc(C)cc3)ncc2Cl)s1 | 86.1% (inactive)
COc1ccccc1NC(=O)c1nc(S(=O)(=O)Cc2ccccc2)ncc1Cl | 96.6% (inactive)
Cc1ccc(C)c(NS(=O)(=O)c2ccc(-n3cccn3)cc2)c1 | 95.8% (inactive)
Cc1ccccc1-c1n[nH]c(=S)n1/N=C/c1ccc(-c2ccccc2Br)o1 | 72.7% (inactive)
O=C(COC(=O)c1ccc(Br)o1)NCc1ccc(Cl)cc1 | 93.3% (inactive)
Cc1noc(C)c1NC(=O)N(C)C[C@H]1OCc2cnnn2CCCC(=O)N([C@H](C)CO)C[C@@H]1C | 93.2% (inactive)
CC(C)(C)C(=O)Nc1sc(-c2ccccc2)cc1C(=O)O | 72.6% (inactive)
Nc1cc[n+](CC(=O)c2ccc3c(c2)OCCO3)cc1 | 101% (inactive)
CN(C)c1ccc(C(=O)c2ccc(N(C)C)c3ccccc23)cc1 | 26.9% (inactive)
O=C(OCC(=O)N1CCOCC1)c1ccc2[nH]c3c(c2c1)CCCC3 | 96.7% (inactive)
COc1ccc(-n2c(O)c(C=NCCN(C)C)c(=O)[nH]c2=O)cc1 | 101% (inactive)
O=C(Nc1ccc(N2CCCCC2)c(Cl)c1)c1cccnc1 | 73.2% (inactive)
Cc1c(O)c2ccccc2oc1=O | 100% (inactive)
CC1=C(C(=O)N2CCOCC2)CC(CC(=O)NC2CCCCC2)C(=O)N1Cc1ccc(C(C)(C)C)cc1 (stereo not drawn) | 98.4% (inactive)
COc1ccc(C2CC(=O)C3=C(C2)NC(C)=C(C#N)C3c2ccc(N(C)C)cc2)cc1 (stereo not drawn) | 75.9% (inactive)

Compound | viability
CC(=O)/C(C#N)=C1\NC(=O)C(Cc2ccccc2)S1 (stereo not drawn) | 73.6% (inactive)
COc1ccc(O)c(CN2CCCC(C(=O)Nc3cccc(-n4cccn4)c3)C2)c1 (stereo not drawn) | 81.4% (inactive)
CCc1nc(CN2CCCC(C(=O)Nc3ccc(-c4cccc(OC)c4)cc3)C2)c(C)[nH]1 (stereo not drawn) | 82.6% (inactive)
COc1ccc(-c2csc(NC(=S)NC(=O)c3cccs3)n2)cc1Br | 71.7% (inactive)
CN(c1ccc(OCC(=O)Nc2ccccc2C(=O)O)cc1)S(=O)(=O)c1ccc(Cl)cc1 | 70.6% (inactive)
Cc1nn(Cc2c(Cl)cccc2Cl)c(C)c1NC(=O)c1cc(C(C)C)on1 | 84.5% (inactive)
O=c1[nH]c(SCc2nc3c(cnn3-c3ccccc3)c(=O)[nH]2)nc2ccccc12 | 43.7% (inactive)
CCN(CC)P(=O)(NC(=O)C(Cl)(Cl)Cl)N(CC)CC.[Cl-].[Cl-].[Cl-].[Nd+3] | 73.9% (inactive)
Cc1nc(/C(N)=N/OC(=O)c2ccccc2Cl)c(C(F)(F)F)o1 | 91.4% (inactive)
C/C(N)=C(/C#N)C(=O)CSc1nnc(-c2ccc(OC(F)F)cc2)o1 | 93.8% (inactive)
COc1ccc(NC(=O)N(C)C[C@H]2Oc3cc(Br)ccc3S(=O)(=O)N([C@H](C)CO)C[C@@H]2C)cc1 | 88.9% (inactive)
Cc1[nH]c(=S)[nH]c(=O)c1Cc1c(O)ccc2ccccc12 | 83.9% (inactive)
CN(C)C1CCc2[nH]c3c(F)cc(F)cc3c2C1 (stereo not drawn) | 80.9% (inactive)
COc1ccc2c(c1)c(CCN)c(C)n2Cc1ccccc1 | 84% (inactive)
Cc1ccc2nc(-c3ccc(NS(=O)(=O)c4c(C)n(C)c(=O)n(C)c4=O)cc3)sc2c1 | 87.9% (inactive)
COc1cc(NC(=O)C2=C(C)OCCS2)c(Cl)cc1C(=O)NCCCN1CCCC(C)C1 (stereo not drawn) | 77.2% (inactive)
Cc1nn2c(NCCN(C)C)c3c(nc2c1-c1ccccc1)CCC3 | 72.9% (inactive)
CCOC(=O)C(C(=O)OCC)C(c1ccccc1)N1CCN(c2ccccc2)CC1 (stereo not drawn) | 105% (inactive)
OC1(c2cccs2)CN(c2ccc(Cl)cc2)C2=[N+]1CCCC2 (stereo not drawn) | 82% (inactive)
Cc1cn([C@H]2C[C@H](O)[C@@H](CCC(=O)NCc3ccc(N(C)C)cc3)O2)c(=O)[nH]c1=O | 93.3% (inactive)
CC(C)=CCN1CCN(Cc2nc(C(C)C)cs2)CC1CCO (stereo not drawn) | 87% (inactive)
N=C1C(c2nc(-c3ccc(Cl)cc3)cs2)=C(O)CN1CCCN1CCOCC1 | 77.8% (inactive)
O=C1C(=Cc2ccccc2O)SC(=S)N1CCCN1CCOCC1 | 80.4% (inactive)
COCCNC(=O)CCCn1c(=O)c2cc(OC)c(OC)cc2n(CC(=O)Nc2ccc(C)c(F)c2)c1=O | 94.7% (inactive)
CC(C)(C)c1cc(NC(=O)c2cc(F)c(F)c(F)c2F)no1 | 70.6% (inactive)
CCN(Cc1ccncc1)C(=O)c1ccccc1NS(=O)(=O)c1ccc(Br)cc1 | 86.5% (inactive)

Compound | viability
COc1cc(OC)cc(C(=O)NCCSc2c[nH]c3ccccc23)c1 | 89.6% (inactive)
COc1cc(OC)cc(C(=O)NCC(=O)OCC(=O)NC2CCCc3ccccc32)c1 (stereo not drawn) | 102% (inactive)
O=C(/C=C/c1ccccc1)c1ccccc1 | 97.5% (inactive)
Cc1ccc(C(=O)/C=C/c2ccccc2)o1 | 79.5% (inactive)
O=C(COC(=O)c1ccc(O)cc1)Nc1ccc2c(c1)OCO2 | 81.9% (inactive)
CCOc1ccccc1OCCC(=O)N1CCN(S(=O)(=O)c2ccccc2[N+](=O)[O-])CC1 | 77.9% (inactive)
COc1ccc(C(=O)NCC(=O)NCc2ccc3c(c2)OCO3)cc1[N+](=O)[O-] | 83.2% (inactive)
CCCOc1ccc(Oc2nc(-c3ccncc3)nc3ccccc23)cc1 | 83.4% (inactive)
COc1ccccc1[C@]1(C)ON(c2ccccc2C(F)(F)F)C1=O | 77% (inactive)
[O-][n+]1onc2c1CCc1[nH]c(-c3ccccc3)nc1-2 | 80.9% (inactive)
COc1ccc(/C=C/C(=O)c2cc3cccc(OC)c3oc2=O)cc1 | 90.9% (inactive)
COc1ccc(C=CC(=O)c2c(OC)cc(OC)c(OC)c2O)cc1 | 107% (inactive)
CCOC(=O)NNc1cc(C(F)(F)F)ccn1 | 99.2% (inactive)
Cc1ccc(C(=O)Nc2ccccc2SCC2CSc3nc4ccccc4c(=O)n32)cc1 (stereo not drawn) | 74% (inactive)
COc1cc2c(cc1NC(=O)c1ccc(C(C)(C)C)cc1)CCCC2 | 76% (inactive)
Cc1ccc(C(C)C)cc1OCC(=O)Nc1nnc(C2CC2)s1 | 83.1% (inactive)
O=c1oc2ccccc2cc1-c1csc(Nc2ccc(O)cc2)n1 | 68.4% (inactive)
COc1cccc(NC(=O)c2ncc(Cl)c(Cl)c2Cl)c1 | 84.3% (inactive)
CCOC(=O)c1ccccc1NC(=O)c1cn(CC)c2nc(C)ccc2c1=O | 91.6% (inactive)
COc1ccc(CCn2c(-c3ccco3)nc3ccccc3c2=O)cc1OC | 89% (inactive)
CCOc1ccccc1C(=O)NC(C(=O)OCn1nnc2ccccc2c1=O)C(C)C (stereo not drawn) | 87.5% (inactive)
CCN1CCN(CCCNC(=O)C2CCCN(c3nc4c(C)cc(C)cc4s3)C2)CC1 (stereo not drawn) | 91.2% (inactive)
CCCOc1ccc(C(=O)NNC(=S)NC(=O)c2cc(-c3ccc(Cl)cc3)nc3ccccc23)cc1 | 72% (inactive)
COC(=O)c1c(-c2ccccc2)csc1NC(=O)c1c(-c2ccccc2)noc1C | 61.7% (inactive)
CCOC(=O)c1c(NC(=O)c2c(-c3ccccc3)noc2C)sc(C)c1-c1ccccc1 | 50.6% (inactive)
